Results on 21 compounds are retold here after PubChem BioAssay.

“And” between values parts separate entries of the source, which are not always exact repeats. Identical values can stand only once. The source made the active and inactive calls.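 The calls were made as follows, unless noted: active = compounds whose cell count with miR-34 switched on is under 0.7 times the count with it off; inactive = the rest.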

By inhibition is commonly meant the change of the read-out against control, counted positive when it falls.

Assay [1] is described as follows: sensitizers of A549 cells to miR-34 induction, primary screen, imaging, A549 dox-inducible miR-34, nuclei and caspase counts (AID 1347080). The settings on record: A549 miR-34 inducible, Hoechst nuclei count, 48 h.
The nature of assay [2]: survival rescue of mitochondrial mutant cells in low glucose, primary screen, MELAS cybrids, Rieske KO mouse fibroblasts, CellTiter-Glo (AID 1508586;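 active = mean z-score across replicates of 1.96 or higher in either the MELAS or the Rieske mutant cell line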;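 also: z relative to plate mean and SD of compound and empty wells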).
Assay [3] deals with Hepatitis C virus NS3 helicase. Put plainly: HCV NS3 helicase inhibitors, primary screen, biochemical, fluorescence polarization, LOPAC1280 library (AID 687035; in the data active = inhibition above about 37%). The settings on record: Purified HCV NS3 helicase, Cy5-dT15 ssDNA binding fluorescence polarization; stronger effect = higher value; concentration not given here. On the technique in general: Polarisation of emitted light reports the rotation of a fluorescent probe.

Assay [4] is described as follows: Cy5 fluorescence quenching or enhancement artefacts, artefact control for HCV NS3 helicase inhibitor project, biochemical, LOPAC1280 (AID 687037; call rule not given here). The settings on record: Cy5-DNA-NS3h complex fluorescence interference counterscreen. For orientation: Counterscreens check selectivity or assay interference.
A short description of assay [5]: phospholipid biosynthesis inhibitors in animal cells, primary screen, cell-based, LOPAC library, screen 4 (AID 1347384; call rule not given here). The settings on record: phospholipid biosynthesis inhibition screen, at 10 µM.
Assay [6] in a line: viability rescue of complex I mutant cybrids, primary screen, cell-based, galactose medium, ATP luminescence (AID 1645843;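 active = z-score of at least 1.8 in each of two replicates, scored against plate mean and spread of sample wells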;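 also: positive z means more ATP and so rescue of galactose-driven cybrid death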). The settings on record: complex I mutant cybrid cells, 72 h, stronger effect = higher value.
Setting [7] is: stronger effect = lower value, cell number ratio, induced over uninduced.
Setting [8] is: measured here: relative caspase fold change +Dox/-Dox.
The mark [9] stands for this setting: measured here: total cells with miR-34 induction, stronger effect = lower value.
[10] abbreviates: measured here: total cells without miR-34 induction.
Setting [11] is: MELAS cybrid survival, CellTiter-Glo 48 h, stronger effect = higher value.
The mark [12] stands for this setting: Rieske KO mouse fibroblast survival, CellTiter-Glo 72 h.

As for `CCCCc1ncc(C=C(Cc2cccs2)C(=O)O)n1Cc1ccc(C(=O)O)cc1`, the fold change in assay [1] (setting [7]) was 0.858 (inactive); in assay [1] (setting [8]) it was 0.882. Moreover, the cell count stood at 8440 in assay [1] (setting [9]) and 9840 in assay [1] (setting [10]). Moreover, the z-score in assay [2] (setting [11]) was -0.00421 (inactive); in assay [2] (setting [12]) it was -0.115.
Consider `COC1C=CO[C@@]2(C)Oc3c(C)c(O)c4c(O)c(c(C=NN5CCN(C)CC5)c(O)c4c3C2=O)NC(=O)C(C)=CC=CC(C)C(O)C(C)C(O)C(C)C(OC(C)=O)C1C` (stereo partly drawn), for which the fold change is 0.973 (inactive) in assay [1] (setting [7]) and 0.46 in assay [1] (setting [8]). The values for the cell count in assay [1] (setting [9]) and in assay [1] (setting [10]) were 7970 and 8200, respectively. Further, the z-score in assay [2] (setting [11]) was -0.298 (inactive); in assay [2] (setting [12]), 0.515.
`Cc1nc(C#Cc2ccnc(Cl)c2)c(C)n1-c1ccc(OC(F)(F)F)cc1`: the fold change in assay [1] (setting [7]) is 1.01 (inactive); in assay [1] (setting [8]), 0.784. Besides, the values for the cell count in assay [1] (setting [9]) and in assay [1] (setting [10]) were 6890 and 6830, respectively. The z-score in assay [2] (setting [11]) is -0.149 (inactive); in assay [2] (setting [12]), 0.0252.
As for `CC(=O)O[C@H]1Cc2ccccc2N(C(N)=O)c2ccccc21`, the inhibition in assay [3] is -4% (inactive). The fluorescence ratio (interference) in assay [4] was 1 (inactive). Moreover, the fold change was 0.953 (inactive) in assay [1] (setting [7]) and 1.06 in assay [1] (setting [8]). The cell count turned out to be 10000 in assay [1] (setting [9]) and 10500 in assay [1] (setting [10]). In addition, the result in assay [5] was inactive. Also, the z-score in assay [6] is 0.61 (inactive).
With `O=C(CCCCCN1CCN(c2ccccc2-c2ccccc2)CC1)NC1CCCc2ccccc21` (stereo not drawn), the inhibition in assay [3] is 0% (inactive). In addition, the fluorescence ratio (interference) in assay [4] is 1 (inactive). Further, the fold change was 1.17 (inactive) in assay [1] (setting [7]) and 1.11 in assay [1] (setting [8]). Besides, the figures for the cell count in assay [1] (setting [9]) and in assay [1] (setting [10]) were 6130 and 5250, respectively. For the same compound, the compound was called inactive in assay [5]. Also, the z-score in assay [6] was -1.38 (inactive).
Regarding `O=C(CCc1ccc(O)cc1)c1c(O)cc(O)cc1OC1OC(CO)C(O)C(O)C1O` (stereo not drawn), the fold change in assay [1] (setting [7]) is 0.988 (inactive); in assay [1] (setting [8]), 0.673. The cell count was 10200 in assay [1] (setting [9]) and 10400 in assay [1] (setting [10]). Besides, the z-score in assay [2] (setting [11]) was -0.378 (inactive); in assay [2] (setting [12]), 0.518.
Take `CNc1nc(-c2ccc3c(N)n[nH]c3c2)cc(N2CC(C(=O)NC3CCCCC3)CCC2C)n1` (stereo not drawn): the results for the fold change in assay [1] (setting [7]) and in assay [1] (setting [8]) were 0.8 (inactive) and 0.791, respectively. Further, the cell count amounted to 6100 in assay [1] (setting [9]) and 7620 in assay [1] (setting [10]). Besides, the figures for the z-score in assay [2] (setting [11]) and in assay [2] (setting [12]) were 0.231 (inactive) and -0.229, respectively.
As to `COc1cc2c(cc1OC)CC(=O)N(CCCN(C)CC1Cc3cc(OC)c(OC)cc31)CC2` (stereo not drawn), the fold change is 0.865 (inactive) in assay [1] (setting [7]) and 1.23 in assay [1] (setting [8]). For the same compound, the values for the cell count in assay [1] (setting [9]) and in assay [1] (setting [10]) were 8090 and 9350, respectively. In addition, the z-score in assay [2] (setting [11]) was -0.285 (inactive); in assay [2] (setting [12]), 0.346.
Turning to `OCC(O)C(O)C(O)C(O)CO` (stereo not drawn), the fold change in assay [1] (setting [7]) is 0.977 (inactive) and 0.927 (inactive); in assay [1] (setting [8]) it was 0.781 and 0.815. For the same compound, the cell count was 7830 and 9620 in assay [1] (setting [9]); 8020 and 10400 in assay [1] (setting [10]). Moreover, the z-score in assay [2] (setting [11]) is -0.426 (inactive) and -0.241 (inactive); in assay [2] (setting [12]), -0.124 and 0.173.
As for `O=C(O)C1=COC(OC2OC(CO)C(O)C(O)C2O)[C@@H]2C(CO)=CC[C@H]12` (stereo partly drawn), the fold change in assay [1] (setting [7]) was 0.954 (inactive); in assay [1] (setting [8]), 1.02. Moreover, the cell count came to 9820 in assay [1] (setting [9]) and 10300 in assay [1] (setting [10]). The z-score in assay [2] (setting [11]) is -0.392 (inactive); in assay [2] (setting [12]) it was 0.447.
In the case of `CCCN1CC(CSC)C[C@@H]2c3cccc4[nH]cc(c34)C[C@H]21` (stereo partly drawn), the fold change was 0.938 (inactive) in assay [1] (setting [7]) and 0.485 in assay [1] (setting [8]). The cell count in assay [1] (setting [9]) was determined as 7000; in assay [1] (setting [10]), 7460. For the same compound, the figures for the z-score in assay [2] (setting [11]) and in assay [2] (setting [12]) were -0.0829 (inactive) and -0.225, respectively.
As to `OC[C@H]1OC(n2cnc3c(N[C@H]4CCC[C@@H]4O)ncnc32)[C@H](O)[C@@H]1O` (stereo partly drawn), the inhibition in assay [3] was -3% (inactive). Besides, the fluorescence ratio (interference) in assay [4] was 1 (inactive). Also, the figures for the fold change in assay [1] (setting [7]) and in assay [1] (setting [8]) were 1.03 (inactive) and 1.86, respectively. Besides, the cell count in assay [1] (setting [9]) is 10800; in assay [1] (setting [10]), 10500. In addition, the result in assay [5] was inactive. The z-score in assay [6] is 0.53 (inactive).
On to `OCC1OC(c2ccc(Cl)c(Cc3ccc(OC4CCOC4)cc3)c2)C(O)C(O)C1O` (stereo not drawn), for which the values for the fold change in assay [1] (setting [7]) and in assay [1] (setting [8]) were 0.997 (inactive) and 0.234, respectively. The cell count amounted to 8710 in assay [1] (setting [9]) and 8730 in assay [1] (setting [10]). Also, the z-score in assay [2] (setting [11]) is -0.39 (inactive); in assay [2] (setting [12]) it was -0.293.
Consider `COC1=CC(=O)CC(C)[C@@]12Oc1c(Cl)c(OC)cc(OC)c1C2=O` (stereo partly drawn), for which the fold change in assay [1] (setting [7]) is 0.974 (inactive); in assay [1] (setting [8]), 0.639. Further, the cell count in assay [1] (setting [9]) turned out to be 8290; in assay [1] (setting [10]), 8510. In addition, the z-score is -0.169 (inactive) in assay [2] (setting [11]) and -0.138 in assay [2] (setting [12]).
On to `Cc1cc(C=C2SC(=S)NC2=O)c(C)n1-c1cccnc1`, for which the fold change was 0.889 (inactive) in assay [1] (setting [7]) and 0.503 in assay [1] (setting [8]). The cell count in assay [1] (setting [9]) was 7760; in assay [1] (setting [10]), 8720. Further, the z-score was -0.359 (inactive) in assay [2] (setting [11]) and -0.24 in assay [2] (setting [12]).
As to `N[C@H](C(=O)O)[C@H](Cc1ccccc1)C(=O)O`, the inhibition in assay [3] was -1% (inactive). Also, the fluorescence ratio (interference) in assay [4] is 1 (inactive). Besides, the fold change is 0.97 (inactive) in assay [1] (setting [7]) and 1.76 in assay [1] (setting [8]). For the same compound, the cell count was found to be 10400 in assay [1] (setting [9]) and 10700 in assay [1] (setting [10]). Also, the outcome in assay [5] was inactive. In assay [6], the z-score was 0.705 (inactive).
Consider `O=C1c2c(O)cc(O)cc2OC(c2cc(O)c(O)c(O)c2)C1O` (stereo not drawn), for which the fold change in assay [1] (setting [7]) is 0.92 (inactive); in assay [1] (setting [8]) it was 0.77. Moreover, the cell count in assay [1] (setting [9]) was 9760; in assay [1] (setting [10]), 10600. The z-score was -0.325 (inactive) in assay [2] (setting [11]) and 0.635 in assay [2] (setting [12]).
`COc1cc(C(O)CO)ccc1O` (stereo not drawn): the inhibition in assay [3] is -1% (inactive). The fluorescence ratio (interference) in assay [4] was 1 (inactive). The results for the fold change in assay [1] (setting [7]) and in assay [1] (setting [8]) were 0.99 (inactive) and 1.37, respectively. Moreover, the cell count turned out to be 9940 in assay [1] (setting [9]) and 10000 in assay [1] (setting [10]). In addition, the outcome in assay [5] was inactive. The z-score in assay [6] is 0.42 (inactive).
As for `N#CC(=Cc1ccc(O)c(O)c1)C(=O)NCc1ccccc1`, the fold change was 0.901 (inactive) in assay [1] (setting [7]) and 1.14 in assay [1] (setting [8]). For the same compound, the cell count in assay [1] (setting [9]) was determined as 6440; in assay [1] (setting [10]), 7150. Further, the z-score in assay [2] (setting [11]) is -0.517 (inactive); in assay [2] (setting [12]) it was 0.15.
With `CCOC(=O)C1=C(C)NC(C)=C(C(=O)OCC)C1c1c(F)c(F)c(F)c(F)c1F`, in assay [3], the inhibition is -5% (inactive). Also, the fluorescence ratio (interference) in assay [4] was 0.9 (inactive). For the same compound, the fold change is 1.11 (inactive) in assay [1] (setting [7]) and 0.622 in assay [1] (setting [8]). Moreover, the figures for the cell count in assay [1] (setting [9]) and in assay [1] (setting [10]) were 5220 and 4680, respectively. The call in assay [5] was inactive. Besides, the z-score in assay [6] is -0.415 (inactive).
As to `CC[C@]1(O)C[C@@H]2CN(CCc3c([nH]c4ccccc34)[C@@](C(=O)OC)(c3cc4c(cc3OC)N(C=O)[C@@H]3[C@@]45CCN4CC=C[C@@](CC)(C(OC(C)=O)[C@]3(O)C(=O)OC)[C@H]45)C2)C1` (stereo partly drawn), the fold change in assay [1] (setting [7]) is 1.22 (inactive); in assay [1] (setting [8]) it was 0.801. The cell count in assay [1] (setting [9]) was determined as 1340; in assay [1] (setting [10]), 1100. Moreover, the z-score in assay [2] (setting [11]) is 0.317 (inactive); in assay [2] (setting [12]), -1.38.
